Screens deposited in PubChem BioAssay by National Center for Advancing Translational Sciences (NCATS).
Shown are actives, neighbours in structure and some others; about 4.7% of the full set was active somewhere.
TRHR PAM – allosterically enhances the human TRH receptor; enhancement, % at 2 µM; TRHR cells, fluo-8 calcium fluorescence, EC20 TRH enhancement; actives 0.66% (n = 360,000); in the data active means enhancement above about 30%; further: 0% is about no effect
Target sequence (P34981 whole entry, looked up): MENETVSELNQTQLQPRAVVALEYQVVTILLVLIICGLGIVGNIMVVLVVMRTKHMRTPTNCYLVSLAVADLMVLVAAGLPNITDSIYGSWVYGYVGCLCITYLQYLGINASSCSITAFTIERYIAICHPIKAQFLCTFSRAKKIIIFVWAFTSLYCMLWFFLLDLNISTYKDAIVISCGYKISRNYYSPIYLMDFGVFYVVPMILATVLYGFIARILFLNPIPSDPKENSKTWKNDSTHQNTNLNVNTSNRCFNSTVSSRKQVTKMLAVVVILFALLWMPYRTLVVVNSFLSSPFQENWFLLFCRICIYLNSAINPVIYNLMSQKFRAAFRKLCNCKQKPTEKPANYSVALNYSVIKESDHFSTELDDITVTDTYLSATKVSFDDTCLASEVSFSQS
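TRHR-expressing cells loaded with fluo-8 calcium dye were read kinetically (ex 480/em 530) during compound addition, then stimulated with an EC20 of TRH (10 nM final). Enhancement of the Gq-mediated intracellular calcium response was scored.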
D1 ag – human D1 receptor agonism | P21728 | HEK293 T-REx D1 cells, calcium flux, agonist mode | activation, % at 2 µM | actives 1% (n = 360,000) | AID 504660; further: 0% is about no effect
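Agonism was scored from calcium flux recorded over 180 s (1 read/s) after pintool compound addition, following a 10-cycle baseline. Cells were inducible force-coupled HEK293 TREx D1, plated overnight at 30 C and loaded with no-wash calcium dye.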
TRHR ag – agonists of human TRH receptor; P34981; TRHR cells, calcium flux fluo-8, FDSS agonist mode; activation, % at 2 µM; actives 0.18% (n = 360,000); AID 493084; further: 0% is about no effect
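Fluo-8-loaded TRHR cells; 10 s baseline, compound added, kinetic Ca2+ fluorescence read 1/s, agonist mode.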
D1 PAM – potentiators of human D1 dopamine receptor | actives 0.036% (n = 360,000) | HEK293 TREx D1 cells, calcium flux, dopamine EC20 potentiation | potentiation, % at 10 µM | P21728; in the data active means potentiation above about 30%; further: 0% is about no effect
D1 antag – blocks dopamine activation of the human D1 receptor; HEK293 TREx D1 cells, calcium flux, dopamine EC80; hits give low values; activity change, negative = inhibition, % at 10 µM; actives 3.2% (n = 360,000); P21728; in the data active means activity change below about -30%; further: on the % scale 0 is the no-effect control and ±100 the full control effect
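Inducible Hek293 Trex D1 cells (tetracycline, overnight, 30 C). Calcium dye 30–90 min RT. Antagonist mode: EC80 dopamine added after 180 s compound read.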
* = called active by the depositor; ! = a repeat was not active. Unless noted, no stated cut-off is given here; in the data, active means activation above about 30%; inactive means the rest.

`Nc1ccc(NC(=S)Nc2ccccc2)cc1` gave TRHR PAM -4, D1 ag -2, TRHR ag 0, D1 PAM -1 and D1 antag -57*.
CCOc1cc2sc(N3CCC(C(=O)Nc4ccccc4Cl)CC3)nc2cc1Br was read as TRHR PAM 2, D1 ag 0, TRHR ag 0, D1 PAM -3 and D1 antag -12.
Screening Cc1c(C(=O)NCc2cccc(Cl)c2)sc2nc3n(c(=O)c12)CCCC3 returned TRHR PAM 14, D1 ag 32*, TRHR ag 14, D1 PAM -1 and D1 antag -16.
COc1cc(-c2nc(Cn3nnc(C(=O)Nc4cc(C)cc(C)c4)c3C)c(C)o2)cc(OC)c1OC was read as TRHR PAM 12, D1 ag 2, TRHR ag 2, D1 PAM 0 and D1 antag 3.
For COc1ccc(C2C=C(c3ccccc3)Nc3nc(NC(=O)/C=C/c4ccccc4)nn32)cc1 (stereo not given) the results were TRHR PAM 2, D1 ag 1, TRHR ag 0, D1 PAM -1 and D1 antag 10.
Screening Cc1cc(C)nc(/N=C(\N)Nc2cccc([N+](=O)[O-])c2)n1 returned TRHR PAM 3, D1 ag 34*, TRHR ag -1, D1 PAM -5 and D1 antag -7.
Screening Cc1ccc(CN2C(=O)C(=O)c3cc(Br)cc(C)c32)cc1 returned TRHR PAM -26, D1 ag 28, TRHR ag 7, D1 PAM -4 and D1 antag -49*.
O=C1NC2(CCCCCC2)C(=O)N1Cc1ccccc1F was read as TRHR PAM 2, D1 ag 3, TRHR ag -1, D1 PAM 2 and D1 antag -33*.
`Cc1ccccc1OCC(=O)N(Cc1ccc(N(C)C)cc1)CC1CCCO1` (stereo not given) gave TRHR PAM 3, D1 ag 0, TRHR ag -2, D1 PAM 1 and D1 antag 4.
`CCN(CC)C(=O)c1c(-c2ccccc2)c(-c2ccccc2)nn(C)c1=O` gave TRHR PAM -4, D1 ag 0, TRHR ag 0, D1 PAM 0 and D1 antag -11.
Screening CCc1ccc(S(=O)(=O)c2nnn(-c3cccc(C)c3)c2N)cc1 returned TRHR PAM -1, D1 ag 64*, TRHR ag 6, D1 PAM 1 and D1 antag -30*.
`COc1ccc(Cn2c(SCc3ccc(C(=O)NC(C)c4ccccc4)cc3)nc3cccnc32)cc1` (stereo not given) gave TRHR PAM 5, D1 ag 7, TRHR ag 1, D1 PAM 1 and D1 antag -2.
For COc1ccc(OCCOc2ccc(S(=O)(=O)N3CCCC3)cc2[N+](=O)[O-])cc1 the results were TRHR PAM 3, D1 ag 7, TRHR ag 0, D1 PAM -5 and D1 antag -14.
For COc1cccc(NC(=O)Cn2c(=O)n(Cc3ccc(C(=O)NCc4ccc5c(c4)OCO5)cc3)c(=O)c3ccccc32)c1 the results were TRHR PAM 6, D1 ag 3, TRHR ag 2, D1 PAM 2 and D1 antag -1.
`O=C(CCN1C(=O)/C(=C\c2ccccc2)SC1=S)NCCCN1CCOCC1` gave TRHR PAM 4, D1 ag 0, TRHR ag -1, D1 PAM 1 and D1 antag 26.
O=C(Nc1ccc(Cl)cn1)c1cccc(S(=O)(=O)N2CCCCC2)c1 was read as TRHR PAM 11, D1 ag 31*, TRHR ag -2 and D1 antag 7.
CCn1cc(C(=O)NCCCN2CCCC(C)C2)c(=O)c2cc(S(=O)(=O)N(C)C3CCCCC3)ccc21 (stereo not given) was read as TRHR PAM -4, D1 ag 0, TRHR ag 0, D1 PAM 7 and D1 antag -79*!.
For Cc1ccc2nsnc2c1NS(=O)(=O)c1c(C)ccc2nsnc12 the results were TRHR PAM -6, D1 ag 0, TRHR ag -1, D1 PAM 2 and D1 antag 0.
Screening O=C(Nc1ccc2oc(-c3ccncc3)nc2c1)c1ccccc1Cl returned TRHR PAM 0, D1 ag 2, TRHR ag 0, D1 PAM 0 and D1 antag -71*.
Cc1ccc(Nc2sc(C(=O)c3ccc(F)cc3)c(N)c2S(=O)(=O)c2ccc(C)cc2)cc1 was read as TRHR PAM 5, D1 ag 79*, TRHR ag 4, D1 PAM -2 and D1 antag -30*.
`COc1ccc(S(=O)(=O)c2nnn(-c3ccc(C)c(Cl)c3)c2C)cc1` gave TRHR PAM -2, D1 ag 31*, TRHR ag 3, D1 PAM -4 and D1 antag -21.
COc1ccc(Nc2nc(N3CCCC3)c3ccccc3n2)cc1 was read as TRHR PAM 7, D1 ag 6, TRHR ag -1, D1 PAM -21 and D1 antag -51*.
For Cc1ccc(CONC(=O)c2ccc(C)cc2)cc1 the results were TRHR PAM 4, D1 ag 1, TRHR ag -2, D1 PAM -5 and D1 antag -30*.
For CCN1CCc2nc3sc(C(=O)c4ccccc4)c(N)c3cc2C1 the results were TRHR PAM -6, D1 ag 28, TRHR ag 9, D1 PAM -3 and D1 antag -10.
COc1ccc(C(=O)Nc2cc(C(C)=O)c(/C=C/N(C)C)oc2=O)cc1 was read as TRHR PAM -5, D1 ag 41*, TRHR ag 22, D1 PAM -3 and D1 antag 20.
Screening Cc1ccc(-c2cc(C(=O)N3CCCCC3)c3ccccc3n2)cc1C returned TRHR PAM 7, D1 ag 35*, TRHR ag 0, D1 PAM 3 and D1 antag 43.
For CCc1ccc(-n2nc(CO)c(C(=O)NCCCCc3ccccc3)n2)cc1 the results were TRHR PAM 1, D1 ag 2, TRHR ag 2, D1 PAM 2 and D1 antag 13.
Screening O=C(NCCc1ccccc1)c1cc(Sc2cccc(Cl)c2)nc2ccccc12 returned TRHR PAM -5, D1 ag 12, TRHR ag 2, D1 PAM -1 and D1 antag -43*.
Screening C/C(CC(=O)Nc1ccc(C)c(Cl)c1)=N\NC(=O)c1cccc(O)c1 returned TRHR PAM 32*, D1 ag 1, TRHR ag 0, D1 PAM -1 and D1 antag 0.
Screening CCOC(=O)c1cc(S(=O)(=O)NCC2CCN(Cc3cccc(C)c3)CC2)cn1C returned TRHR PAM -4, D1 ag 10, TRHR ag 1, D1 PAM -3 and D1 antag 1.
